Assay outcomes: PubChem, Broad Institute
IDE exosite FP: insulin-degrading enzyme (human) exo-site inhibition | P14735 | purified IDE, FL-6b probe fluorescence polarization; stronger effect = lower value | z-score at 20 µM | 17,000 tested, 6.3% active | AID 1259349;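 active = z-score of -3 or lower, meaning strong loss of probe binding signal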;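 note: His-tagged human IDE residues 42-1019 made in E. coli with 30 nM FL-6b probe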
Target sequence (P14735 42-1019 limits assumed): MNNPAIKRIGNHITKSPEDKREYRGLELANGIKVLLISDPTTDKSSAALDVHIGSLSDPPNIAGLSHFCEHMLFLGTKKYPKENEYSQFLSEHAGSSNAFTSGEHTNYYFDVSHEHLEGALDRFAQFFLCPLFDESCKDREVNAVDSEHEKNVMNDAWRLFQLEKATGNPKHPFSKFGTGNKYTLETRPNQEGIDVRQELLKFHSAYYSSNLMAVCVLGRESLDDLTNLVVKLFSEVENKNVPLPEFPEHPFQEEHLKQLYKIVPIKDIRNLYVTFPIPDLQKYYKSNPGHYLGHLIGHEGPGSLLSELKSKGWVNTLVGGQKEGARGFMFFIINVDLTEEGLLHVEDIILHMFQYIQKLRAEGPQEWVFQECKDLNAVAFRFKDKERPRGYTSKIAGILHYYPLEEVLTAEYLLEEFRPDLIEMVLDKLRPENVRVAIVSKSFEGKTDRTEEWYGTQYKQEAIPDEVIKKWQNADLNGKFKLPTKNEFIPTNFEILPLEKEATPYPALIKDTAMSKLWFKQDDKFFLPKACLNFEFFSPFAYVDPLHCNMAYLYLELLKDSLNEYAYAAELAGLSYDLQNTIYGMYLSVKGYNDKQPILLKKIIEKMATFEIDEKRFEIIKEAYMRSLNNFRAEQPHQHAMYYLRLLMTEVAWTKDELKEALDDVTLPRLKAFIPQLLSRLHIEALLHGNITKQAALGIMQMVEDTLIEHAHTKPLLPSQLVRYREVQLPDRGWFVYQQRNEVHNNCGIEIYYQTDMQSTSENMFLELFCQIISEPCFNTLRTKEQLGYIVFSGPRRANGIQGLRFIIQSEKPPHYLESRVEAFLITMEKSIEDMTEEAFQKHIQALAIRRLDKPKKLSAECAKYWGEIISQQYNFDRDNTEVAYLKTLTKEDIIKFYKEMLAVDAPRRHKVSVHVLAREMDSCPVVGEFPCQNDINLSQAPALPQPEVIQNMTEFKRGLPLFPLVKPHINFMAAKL
A number is an active result; - = inactive; ! = a repeat was not active. The sample as a whole holds a higher share of hits than the screen did.

SMILES	IDE exosite FP
O=C(C[C@H]1CC[C@@H]2[C@H](COC[C@H](O)CN2S(=O)(=O)c2ccccc2)O1)NCC1CCCCC1	-
CCCC(=O)Nc1ccc2c(c1)OC[C@H](C)N(CC1CCOCC1)C[C@@H](C)[C@@H](OC)CN(C)C2=O	-
OC[C@@H]1[C@@H](c2ccccc2)C2(CN(CCC(F)(F)F)C2)N1Cc1nccs1	-
C[C@@H]1CCCCO[C@@H](CN(C)CC2CCCCC2)[C@@H](C)CN([C@H](C)CO)C(=O)c2cc(NS(C)(=O)=O)ccc2O1	-
COc1ccccc1-c1ccc([C@H]2[C@H](CO)N3CCCCN(C(=O)CN4CCOCC4)C[C@@H]23)cc1	-3.2
CCC(=O)N1[C@H](CN(C(C)C)S(C)(=O)=O)[C@@H](c2ccccc2)[C@@H]1CO	-
C[C@@H]1CN([C@@H](C)CO)C(=O)c2cc(NC(=O)C3CCCCC3)ccc2O[C@H]1CN(C)Cc1ccc2c(c1)OCO2	-
CN(C)C(=O)C[C@H]1CC[C@H]2[C@@H](COc3ccc(NC(=O)C4CCCCC4)cc3C(=O)N2C)O1	-
O=C(Nc1cccc(F)c1)N1CCCCN2[C@H](C1)[C@H](c1ccc(C#Cc3ccccc3)cc1)[C@@H]2CO	-
O=C(C[C@@H]1CC[C@@H]2[C@H](COC[C@H](O)CN2C(=O)Nc2cc(Cl)cc(Cl)c2)O1)N1CCOCC1	-
O=C(c1ccccn1)N1CC(=O)N2[C@H](CO)[C@H](c3ccc(C#Cc4ccccc4)cc3)[C@@H]2C1	-5.8
COc1ccc2c3c([nH]c2c1)[C@H](CO)N(Cc1ccc(Cl)cc1)CC31CCN(Cc2nccs2)CC1	-
C[C@@H]1CCCCO[C@@H](CN(C)CC2CC2)[C@H](C)CN([C@H](C)CO)C(=O)c2cc(NC(=O)c3ccccc3)ccc2O1	-
COc1ccc2c3c(n(C)c2c1)[C@H](CO)N(Cc1cccc(Cl)c1)CC31CCN(C(=O)C2CC2)CC1	-
Cc1noc(C)c1NC(=O)N(C)C[C@H]1Oc2ccc(NC(=O)CCCN(C)C)cc2C(=O)N([C@H](C)CO)C[C@H]1C	-
C/C=C/c1ccc([C@H]2[C@@H](CO)N3C(=O)CN(C(=O)Nc4ccc(OC)cc4)C[C@@H]23)cc1	-
CC(C)NC(=O)N1CCCCN2[C@H](C1)[C@H](c1ccc(C#C[C@H](C)O)cc1)[C@@H]2CO	-
O=C(Nc1ccccc1)N1CCCCN2[C@H](CO)[C@@H](c3ccc(C#Cc4cccnc4)cc3)[C@H]2C1	-
COc1cccc(-c2ccc([C@@H]3[C@@H](CO)N4C(=O)CN(C(=O)NC(C)C)C[C@@H]34)cc2)c1	-14
C[C@H]1CN([C@@H](C)CO)C(=O)c2ccccc2-c2ccccc2CO[C@@H]1CN(C)C(=O)[C@@H](Cc1ccccc1)N(C)C	-
COCC#Cc1ccc([C@H]2[C@@H](CO)N3CCCCN(C(=O)NC4CCCC4)C[C@@H]23)cc1	-
CC(=O)N1CCCCN2[C@@H](CO)[C@H](c3ccc(C#Cc4ccccc4F)cc3)[C@@H]2C1	-
C/C=C/c1ccc(C2[C@@H]3CN(C(=O)NC4CCCCC4)C[C@H]2N3)cc1 (some centres not stated)	-
COc1ccccc1-c1ccc([C@@H]2[C@H](C#N)N(C(=O)CN(C)C)[C@H]2CO)cc1	-5.1
O=C(Nc1cccc(F)c1)N1CC(=O)N2[C@H](CO)[C@H](c3ccc(-c4ccccc4F)cc3)[C@H]2C1	-
SMILES	IDE exosite FP
N#C[C@H]1[C@@H](c2ccc(C#Cc3ccccc3F)cc2)[C@@H](CO)N1C(=O)C1CCC1	-
Cc1ccc(-c2ccc([C@H]3[C@H](CO)N4C(=O)CN(C(=O)c5cccnc5)C[C@@H]34)cc2)cc1	-3.16
CO[C@H]1CN(C)C(=O)c2cc(NC(=O)c3ccc(Oc4ccccc4)cc3)ccc2OC[C@H](C)NC[C@H]1C	-14.2!
COc1cccc(C#Cc2ccc([C@H]3[C@@H](CO)N4C(=O)CN(C(=O)C5CC5)C[C@H]34)cc2)c1	-9.46
CS(=O)(=O)N1CCCCN2[C@H](C1)[C@@H](c1ccc(C#Cc3ccccn3)cc1)[C@@H]2CO	-3.3
O=C(c1cnccn1)N1CC(=O)N2[C@H](C1)[C@H](c1ccc(-c3cccc(F)c3)cc1)[C@@H]2CO	-
O=C(Cc1ccccc1)N1CC(=O)N2[C@H](CO)[C@@H](c3ccc(C#Cc4ccccc4)cc3)[C@H]2C1	-
CN(C)C(=O)c1cccc(-c2ccc([C@H]3[C@H](CO)N4C(=O)CN(C(=O)C5CCC5)C[C@@H]34)cc2)c1	-
COc1cccc(-c2ccc(C3[C@@H]4CN(S(=O)(=O)c5ccccc5C)C[C@H]3N4)cc2)c1 (some centres not stated)	-
CO[C@@H]1CN(C)C(=O)c2ccc(NC(=O)c3ccc4c(c3)OCO4)cc2OC[C@@H](C)N(Cc2ccc3c(c2)OCO3)C[C@H]1C	-
CC(=O)N1CCCCN2[C@H](CO)[C@@H](c3ccc(-c4ccc(C)cc4)cc3)[C@@H]2C1	-
CCCC#Cc1ccc([C@@H]2[C@@H](CO)N3C(=O)CN(C(=O)NCCC)C[C@@H]23)cc1	-
O=S(=O)(c1ccccc1)N1CCCCN2[C@H](CO)[C@H](c3ccc(C#Cc4ccccc4)cc3)[C@@H]2C1	-
Cc1ccccc1S(=O)(=O)N1[C@H](C#N)[C@@H](c2ccc(C#CC3CC3)cc2)[C@@H]1CO	-
CS(=O)(=O)N1CC(=O)N2[C@H](C1)[C@@H](c1ccc(C#CCc3ccccc3)cc1)[C@@H]2CO	-3.2
CS(=O)(=O)N1CC(=O)N2[C@H](CO)[C@@H](c3ccc(C#Cc4ccccc4)cc3)[C@@H]2C1	-
O=C(NC[C@H]1N[C@H](CO)[C@H]1c1ccccc1)C1CC1	-
CCCC#Cc1ccc([C@H]2[C@@H](CO)N3CCCCN(Cc4ccncc4)C[C@H]23)cc1	-
O=C(Nc1ccc(F)cc1)N1CC(=O)N2[C@H](CO)[C@@H](c3ccc(-c4ccccc4)cc3)[C@H]2C1	-
O=C(Cc1ccccc1)N1CC(=O)N2[C@H](CO)[C@@H](c3ccc(Br)cc3)[C@H]2C1	-
COc1ccc(S(=O)(=O)N2C[C@H](O)COC[C@@H]3O[C@@H](CC(=O)N[C@H]4CCN(Cc5ccccc5)C4)CC[C@H]32)cc1	-
O=C(CC1CC1)N1CC(=O)N2[C@H](CO)[C@H](c3ccc(C#Cc4cccc(F)c4)cc3)[C@@H]2C1	-3.2
CCCNC(=O)N1C[C@@H]2[C@H](c3ccccc31)[C@H](CO)N2Cc1cccc(OC)c1	-
Cc1ccccc1-c1ccc([C@@H]2[C@@H](CO)N3CCCCN(S(=O)(=O)Cc4ccccc4)C[C@H]23)cc1	-
CCC(=O)N1CC(=O)N2[C@H](C1)[C@H](c1ccc(C#Cc3cccc(OC)c3)cc1)[C@@H]2CO	-9.23
SMILES	IDE exosite FP
CC(=O)N1CCCCN2[C@@H](CO)[C@H](c3ccc(-c4ccc(C)cc4)cc3)[C@@H]2C1	-
O=C1CN(S(=O)(=O)c2ccccc2)C[C@@H]2[C@@H](c3ccc(C#CCc4ccccc4)cc3)[C@H](CO)N12	-
O=C(c1ccncc1)N1CC(=O)N2[C@H](CO)[C@@H](c3ccc(-c4ccccc4F)cc3)[C@H]2C1	-
O=C(c1ccccc1F)N1CC(=O)N2[C@H](CO)[C@@H](c3ccc(C#Cc4ccccc4)cc3)[C@@H]2C1	-
CCCNC(=O)N1CC(=O)N2[C@@H](CO)[C@H](c3ccc(C#Cc4cccc(F)c4)cc3)[C@@H]2C1	-9.2
CC(C)N(C[C@H]1[C@@H](c2ccccc2)[C@H](CO)N1S(C)(=O)=O)C(=O)CN(C)C	-
COc1ccc2c3c([nH]c2c1)[C@H](CO)N(C(=O)CC1CC1)CC31CN(Cc2cccnc2)C1	-
N#C[C@@H]1[C@H](c2ccc(-c3ccccc3F)cc2)[C@H](CO)N1C(=O)C1CC1	-
O=C(c1cccnc1)N1CC(=O)N2[C@@H](CO)[C@H](c3ccc(-c4ccc(F)cc4)cc3)[C@@H]2C1	-
